Test results as given in PubChem BioAssay (NCATS).
Inconclusive results are not listed. Calls of active or inactive are those of the source. Unless noted, calls come from the whole dose curve; as a rule, active = well fitted inhibition curve with a large enough effect; inconclusive = small, poorly fitted or top-dose-only effect; inactive = no such curve, though single readings can be large or run the other way. Starred links: 1 amine or outer side, 2 acyl side, 3 side chain; linkers in the order of their positions; H or OH if unused. Positions of bridges follow the written chain, without caps; N, C: chain ends. Non-standard residues stand in square brackets, D forms with d. Residues, ends and D or L forms follow the SMILES beside them. Chains are numbered I, II in the order given. Actinocin(9to1) = Cc1c2oc3c(C)ccc(C(=O)[*:1])c3nc-2c(C(=O)[*:2])c(N)c1=O; NMeV = CN[CH](C(=O)O)C(C)C; Sar = CNCC(=O)O

What was measured:
[1] = High-throughput drug toxicity screening in the BPDCN cell line Gen2.2 (AID 1224824; call rule not given here;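 note: cells exposed to compounds for 48 h before reading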); details: Gen2.2 BPDCN cells; at 45.8 µM (top of the series) unless noted
Outline: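 Readout is ATP luminescence from Gen2.2 cells after two days of drug exposure in serum-containing medium at 37 °C. Values express percent activity, with vehicle defining full signal and 9.2 uM bortezomib defining zero.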

[2] = High-throughput drug toxicity screening in the BPDCN cell line Cal-1 (AID 1224825; call rule not given here); details: Cal-1 BPDCN cell viability, qHTS; at 45.8 µM (top of the series) unless noted
Outline: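 Cal-1 cells, 500 per well in phenol-red-free RPMI with 10% FBS, exposed to compounds for 48 hours at 37C, 5% CO2. Viability read by CellTiter-Glo luminescence; percent activity normalized to DMSO (100%) and 9.2 uM bortezomib final (0%).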

[3] = qHTS assay for measurement of the activity of small molecule inhibitors on Zika virus induced Caspase-3 activity in human iPSC derived neural progenitor cells (hNPCs) (AID 1224857); note: nearly all actives have a fitted effect of over 65% in size; note: potency is the fitted concentration of half-maximal effect
Outline: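 In medium with heparin 2 ug/ml and cyclopamine 2 uM, hNPCs (350 cells/well) received compound for one hour and then Zika virus at 2 FFU/cell; caspase activity was measured by Caspase-Glo 3/7 luminescence 6 h post-infection.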

[4] = qHTS assay for measurement of the activity of small molecule inhibitors on Zika virus induced Caspase-3 activity in human astrocytoma cells (AID 1224859);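 note: plate controls were ZIKV-infected untreated cells for no effect and uninfected cells for full effect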
Outline: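 A cell-based luminescent caspase-3/7 assay used SNB-19 cells infected with ZIKV (2 FFU/cell) for 6 h following 1 h compound pretreatment.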

[5] = qHTS Screen of the MIPE 4.0 Collection Against Ewings Sarcoma (RDES) (AID 1259252); note: nearly all actives have a fitted effect of over 35% in size; note: potency is the fitted concentration of half-maximal effect
Outline: (§1)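 Dose series incubated 48 h with cells in RPMI plus 5% FBS, glutamine and penicillin/streptomycin; cell viability then quantified via CellTiter-Glo.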

[6] = qHTS Screen of the MIPE 4.0 Collection Against Ewings Sarcoma (TC71) (AID 1259253); note: nearly all actives have a fitted effect of over 40% in size; note: potency is the fitted concentration of half-maximal effect
Outline: as §1

[7] = qHTS Screen of the MIPE 4.0 Collection Against Ewings Sarcoma (EW8) (AID 1259255); note: nearly all actives have a fitted effect of over 35% in size; note: potency is the fitted concentration of half-maximal effect;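 for viability: 100% = DMSO-treated cells and 0% = medium-only wells without cells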
Outline: as §1

[8] = qHTS Screen of the MIPE 4.0 Collection Against Ewings Sarcoma (TC32) (AID 1259256); note: nearly all actives have a fitted effect of over 45% in size; note: potency is the fitted concentration of half-maximal effect
Outline: as §1

[9] = qHTS profiling of the MIPE4 collection as inhibitors of Plasmodium falciparum (HB3) proliferation (AID 743347; call rule not given here;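 note: plate controls were DMSO vehicle wells for no effect and artemisinin wells for full effect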); details: P. falciparum HB3 in erythrocytes, SYBR Green DNA, 72 h; at 28.5 µM (top of the series) unless noted
Outline: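 Erythrocytes infected with P. falciparum (0.3% parasitemia, 2.5% hematocrit) incubated with compounds 72 h at 37 C, 5% CO2. Lysis with saponin/Triton buffer containing SYBR Green I, overnight at room temperature in the dark; DNA fluorescence (485/535 nm) normalised to 0.29 uM artemisinin and DMSO.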

[10] = P-glycoprotein substrates identified in KB-3-1 adenocarcinoma cell line, qHTS therapeutic library screen (AID 1346986); note: nearly all actives have a fitted effect of over 60% in size;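 note: potency is the fitted concentration of half-maximal effect; potency is for cytotoxicity meaning loss of cell viability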
Outline: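 Compounds were tested in dose-response against KB-3-1 and KB-8-5-11 cells at 37 degree C for 72 h, and viability was measured by luminescence. AC50 values came from curve fitting with class-based activity calls.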

Structure (SMILES) | cell viability, % of control (lower = more cytotoxic) [1] [%] | viability (% of control) [2] [%] | Potency [3] | Potency [4] | Potency [5] | Potency [6] | Potency [7] | Potency [8] | growth, % of control [9] [%] | Potency [10]
CC(N[C@H]1CCCC[C@H]1NC(=O)c1ccc(Cl)cc1)c1cccc2ccccc12 (stereo not given in full) | 114 | 20.6 | inactive | inactive | inactive | inactive | inactive | inactive |  | 
COc1cc(C)c(Sc2cnc(NC(=O)c3ccc(CNC(C)C(C)(C)C)cc3)s2)cc1C(=O)N1CCN(C(C)=O)CC1 (stereo not given) | 4.37 | 3.38 | inactive | inactive | 16.6 µM (active) | 14.8 µM (active) | 1.48 µM (active) | 2.96 µM (active) | 4.86 | inactive
Cc1ccc(O)c(C(CCN(C(C)C)C(C)C)c2ccccc2)c1 (stereo not given) | 239 | 103 | inactive | inactive | inactive | inactive | inactive | inactive | 19.1 | inactive
O=C(O)C(=O)Nc1cccc(C2=NN=N[N]2)c1 | 222 | 113 | inactive | inactive | inactive | inactive | inactive |  |  | 
COc1ccc(Nc2cc(-c3cnc(N)nc3)nc(N3CCOCC3)n2)cn1 | 28.9 | 25.7 | inactive | inactive | 5.9 µM (active) | 14.8 µM (active) | 11.8 µM (active) | 5.26 µM (active) | 6.14 | 1.46 µM (active)
O=C(O)C[C@H](O)C[C@H](O)C=Cc1c(C2CC2)nc2ccccc2c1-c1ccc(F)cc1 | 4.71 | 38.9 | inactive | inactive | 2.64 µM (active) | 1.87 µM (active) | 3.72 µM (active) | 1.05 µM (active) | 86.6 | 
CN[C@@H]1C[C@H]2O[C@@](C)([C@H]1OC)n1c3ccccc3c3c4c(c5c6ccccc6n2c5c31)C(=O)N[C@H]4O | 13 | 4.51 | inactive | inactive | 0.935 µM (active) | 0.209 µM (active) | 0.418 µM (active) | 0.187 µM (active) | 3.74 | 
NC(=O)Nc1sc(-c2ccc(F)cc2)cc1C(N)=O | 3.62 | 3.13 | inactive | inactive | 1.05 µM (active) | 1.66 µM (active) | 3.72 µM (active) | 1.48 µM (active) | 3.76 | 
CC(C)n1cnc2c(NCCc3ccc(O)cc3)nc(-c3csc4ccccc34)nc21 | 11.4 | 2.43 | inactive | inactive | 2.35 µM (active) | 4.18 µM (active) | 13.2 µM (active) | 4.18 µM (active) | 8.98 | 
CCOc1cc2ncc(C#N)c(Nc3ccc(OCc4ccccn4)c(Cl)c3)c2cc1NC(=O)C=CCN(C)C | 4.27 | 13.3 | inactive | inactive | 0.118 µM (active) | 2.35 µM (active) | 6.62 µM (active) | 2.96 µM (active) | 2.73 | 
OCC(O)C(O)C(O)CO (stereo not given) | 59.2 | 66.8 | inactive | inactive | inactive | inactive | inactive | inactive | 95.9 | 
N#Cc1c(C2CCNCC2)cc(-c2c(O)cccc2OCC2CC2)nc1N | 7.25 | 5.17 | inactive | inactive | 14.8 µM (active) | 10.5 µM (active) | 14.8 µM (active) | 14.8 µM (active) | 5.66 | 
CC(=O)O[C@H]1C[C@@H]2CC[C@H]3[C@H]4C[C@H]([N+]5(C)CCCCC5)[C@@H](OC(C)=O)[C@@]4(C)CC[C@@H]3[C@@]2(C)C[C@H]1N1CCCCC1 | 216 | 123 | inactive | inactive | 7.43 µM (active) | 7.43 µM (active) | 8.33 µM (active) | 7.43 µM (active) | 71.6 | 
C[C@H]1O[C@H](O[C@H]2[C@H](O)[C@@H](O)[C@@H](O[C@H]3[C@H](O)[C@@H](O)C(O)O[C@H]3CO)O[C@H]2CO)[C@H](O)[C@@H](O)[C@H]1N[C@H]1C=C(CO)[C@@H](O)[C@H](O)[C@@H]1O (stereo not given in full) | 193 | 134 | inactive | inactive | inactive | inactive | inactive | inactive | 103 | 
C[C@]12CC[C@@H]3c4ccc(O)cc4CC[C@H]3[C@H]1CC[C@H]2O | 50.6 | 12.5 | inactive | inactive | 8.33 µM (active) | 16.6 µM (active) | 18.7 µM (active) | 16.6 µM (active) | 86.3 | 
O=C(NNC(=O)c1ccc(CNS(=O)(=O)c2ccc(F)c(Cl)c2)cc1)c1ccccc1 | 143 | 116 | inactive | inactive | inactive | inactive | inactive | inactive | 588 | 
NC(=O)c1cccc(-c2cccc(OC(=O)NC3CCCCC3)c2)c1 | 128 | 91.7 | inactive | inactive | inactive | inactive | inactive | inactive | 94.2 | 
CC(=O)NC(CS)C(=O)O (stereo not given) | 87 | 93.6 | inactive | inactive | inactive | inactive | inactive | inactive | 60.7 | 

Structure (SMILES) | cell viability, % of control (lower = more cytotoxic) [1] [%] | viability (% of control) [2] [%] | Potency [3] | Potency [4] | Potency [5] | Potency [6] | Potency [7] | Potency [8] | growth, % of control [9] [%] | Potency [10]
c1ccc2c(Oc3nc(Nc4ccc(N5CCOCC5)cc4)c4ncn(C5CCCCC5)c4n3)cccc2c1 | 187 | 100 | inactive | inactive | inactive | inactive | inactive | inactive | 9.45 | 
Nc1cccc2c1C(=O)N(C1CCC(=O)NC1=O)C2=O (stereo not given) | 52.1 | 88.7 | inactive | inactive | inactive | inactive | inactive | 0.0042 µM (active) | 49.9 | 
COc1ccc(S(=O)(=O)Nc2cccnc2Nc2ccc(O)cc2)cc1 | 4.34 | 8.72 | inactive | inactive | 0.0833 µM (active) | 0.148 µM (active) | 0.0935 µM (active) | inactive | 51.4 | 
Cc1c2oc3c(C)ccc(C(=O)NC4C(=O)NC(C(C)C)C(=O)N5CCCC5C(=O)N(C)CC(=O)N(C)C(C(C)C)C(=O)OC4C)c3nc-2c(C(=O)NC2C(=O)NC(C(C)C)C(=O)N3CCCC3C(=O)N(C)CC(=O)N(C)C(C(C)C)C(=O)OC2C)c(N)c1=O (stereo not given) (I: TVP[Sar][NMeV] / II: TVP[Sar][NMeV]; ester I:1-I:C, II:1-II:C; linker I:N-II:N via Actinocin(9to1); configuration not given here) | 2.59 | 1.96 | inactive | inactive | inactive | inactive | inactive | inactive | 2.3 | 
Cc1nc(NC(=O)N2CCC[C@@H]2C(N)=O)sc1-c1ccnc(C(C)(C)C(F)(F)F)c1 | 21 | 65.8 | inactive | inactive | 1.48 µM (active) | 11.8 µM (active) | 23.5 µM (active) | 6.62 µM (active) | 5.19 | 
C#C[C@]1(O)CC[C@@H]2[C@@H]3CCC4=CC(=O)CC[C@@H]4[C@H]3CC[C@@]21CC | 146 | 114 | inactive | inactive | inactive | inactive | inactive | inactive | 61.1 | 
CNC(=O)c1cccc(-c2ccc3c(N4CCOC[C@H]4C)nc(N4CCOC[C@H]4C)nc3n2)c1 | 20.8 | 20.9 | inactive | inactive | 0.0833 µM (active) | 0.0662 µM (active) | 0.0935 µM (active) | 0.059 µM (active) | 5.12 | 
OCCNC1CCCc2c1[nH]c1ccc(-c3ccccc3)cc21 (stereo not given) | 1.69 | 0.798 | inactive | inactive | 26.4 µM (active) | 20.9 µM (active) | 23.5 µM (active) | 18.7 µM (active) | 3.72 | 
COc1ccc2c(c1OC)C(=O)OC2[C@H]1c2c(cc3c(c2OC)OCO3)CCN1C (stereo not given in full) | 24.5 | 8.98 | inactive | inactive | 0.0935 µM (active) | 0.235 µM (active) | 0.0526 µM (active) | inactive | 16.4 | 
O=C(O)[C@H](CC(=O)N1C[C@@H]2CCCC[C@H]2C1)Cc1ccccc1 | 133 | 89.5 | 23.5 µM (active) | inactive | inactive | inactive | inactive | inactive | 57.9 | 
C#C[C@]1(O)CC[C@@H]2[C@@H]3CCc4cc(O)ccc4[C@H]3CC[C@@]21C | 67.3 | 11.2 | inactive | inactive | 18.7 µM (active) | 16.6 µM (active) | 20.9 µM (active) | 20.9 µM (active) | 89.8 | 
O=C1NC(=O)[C@@H](c2cn3c4c(cccc24)CCC3)[C@H]1c1c[nH]c2ccccc12 | 4.68 | 14.9 | inactive | inactive | 0.296 µM (active) | 0.526 µM (active) | 0.235 µM (active) | 0.166 µM (active) | 60.4 | 
NS(=O)(=O)OC[C@@H]1C[C@@H](n2ccc3c(N[C@H]4CCc5ccccc54)ncnc32)C[C@H]1O | 6.59 | 2.9 | inactive | inactive | 0.332 µM (active) | 0.264 µM (active) | 0.132 µM (active) | 0.148 µM (active) | 51 | 
CCc1nc(-c2cccc(C)c2)c(-c2ccnc(NC(=O)c3ccccc3)c2)s1 | 229 | 25.7 | inactive | inactive | 14.8 µM (active) | 18.7 µM (active) | 20.9 µM (active) | 20.9 µM (active) | 29.7 | 
Cn1cnc2c(F)c(Nc3ccc(Br)cc3F)c(C(=O)NOCCO)cc21 | 4.85 | 56.4 | inactive | inactive | inactive | inactive | inactive | inactive | 84.6 | 
CCC[C@H]1C[C@H](C(=O)N[C@@H]([C@@H]2O[C@@H](SC)[C@@H](O)[C@@H](O)[C@@H]2O)[C@H](C)Cl)N(C)C1 | 155 | 128 | inactive | inactive | inactive | inactive | inactive | inactive | 25.3 | 
N#Cc1cc(NC(=O)Nc2nnc(-c3ccncc3)s2)ccc1-c1cn[nH]c1 | 92.3 | 111 | inactive | inactive | inactive | inactive | inactive | inactive | 41.3 | 
